Data on 14 compounds can be found in PubChem BioAssay.

Experiment [1] has as its system Plasmodium falciparum Sir2 (PF13_0152, Sir2A). Description: pfSir2 binders on small-molecule microarrays, primary screen, biochemical, small-molecule microarray, 635 nm fluorescence (AID 1098).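 Note: score merges spot fluorescence intensity with its signal-to-noise ratio.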 The following applies: small-molecule microarray binding, fluorescence 635 nm; higher = more signal.
Experiment [2] can be described thus: small-molecule microarray binders of probe aDKK1, primary screen, biochemical, biotinylated probe, 635/667 nm fluorescence (AID 1099).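 Note: score merges 667nm spot fluorescence with signal to noise across triplicate slides; reference of the scale not given here.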 The note with it: higher = more signal.
Experiment [3] in a line: small-molecule microarray binders of probe aCHRDL2, primary screen, biochemical, biotinylated probe, 635/667 nm fluorescence (AID 1100). The following applies: higher = more signal.
Experiment [4] in a line: splicing luciferase reporter signal modulators, primary screen, spliceosome inhibition project, cell-based, HEK293, splice +/- reporter (AID 1101).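 Note: HEK293 cells carrying a splicing-competent luciferase reporter gene; test concentration not given here.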 The note with it: luminescence, 24 h, higher = more signal, called active from +8 up or from −8 down.
The target in experiment [5] is Fibroblast growth factor 10 (Homo sapiens) (UniProt O15520). Description: FGF10 binders on small-molecule microarrays, primary screen, biochemical, small-molecule microarray, 635 nm fluorescence (AID 1102). The following applies: FGF10 binding, fluorescence 635 nm, higher = more signal.
In experiment [6] the test system is glycogen synthase kinase-3 (GSK3A per assay name; protocol says GSK3B). Description: GSK3 binders on small-molecule microarrays, primary screen, biochemical, small-molecule microarray, 635 nm fluorescence, GSK3A (AID 1103). Note: the record names both GSK3A and GSK3B. The note with it: small-molecule microarray binding, fluorescence 635 nm; higher = more signal.
Experiment [7] concerns the target Epidermal growth factor receptor (Homo sapiens) (UniProt P00533). Kind of experiment: EGFR binders on small-molecule microarrays, primary screen, biochemical, small-molecule microarray, 635 nm fluorescence (AID 1104).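 Note: score merges 667 nm emission intensity with spot signal to noise over triplicate slides.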 The note with it: EGFR binding, higher = more signal.
The target of experiment [8] is Follistatin-related protein 3 (Homo sapiens) (UniProt O95633). Description: FSTL3 binders on small-molecule microarrays, primary screen, biochemical, small-molecule microarray, 635 nm fluorescence (AID 1105).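 Note: score merges emission near 667 nm and signal to noise per printed spot across three slides.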 The following applies: FSTL3 binding, higher = more signal.
The target in experiment [9] is Dickkopf-related protein 1 (Homo sapiens) (UniProt O94907). Kind of experiment: DKK1 binders on small-molecule microarrays, primary screen, biochemical, small-molecule microarray, 635 nm fluorescence scan (AID 1106).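 Note: score merges emission near 667 nm with signal to noise over three replicate slides.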 The note with it: DKK1 binding, higher = more signal.
Experiment [10] has as its system Inhibin beta A chain (activin A). Kind of experiment: INHBA (activin A) binders on microarrays, primary screen, biochemical, small-molecule microarray, 635 nm fluorescence scan (AID 1107).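 Note: mouse activin A protein probed at 4.33 µg/mL on printed slides; score merges bound-protein fluorescence near 667 nm with spot signal-to-noise.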 The following applies: small-molecule microarray binding, higher = more signal.

Active and inactive are the calls of the source.

Chain of Dickkopf-related protein 1 (Homo sapiens) (O94907 whole entry, looked up): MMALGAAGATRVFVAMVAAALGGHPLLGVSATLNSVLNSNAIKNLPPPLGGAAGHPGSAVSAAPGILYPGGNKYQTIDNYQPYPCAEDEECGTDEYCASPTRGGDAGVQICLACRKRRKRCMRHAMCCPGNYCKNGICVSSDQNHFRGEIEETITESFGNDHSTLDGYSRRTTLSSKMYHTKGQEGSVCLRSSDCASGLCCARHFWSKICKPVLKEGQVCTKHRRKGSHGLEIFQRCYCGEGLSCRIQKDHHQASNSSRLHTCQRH
Chain of Fibroblast growth factor 10 (Homo sapiens) (O15520 whole entry, looked up): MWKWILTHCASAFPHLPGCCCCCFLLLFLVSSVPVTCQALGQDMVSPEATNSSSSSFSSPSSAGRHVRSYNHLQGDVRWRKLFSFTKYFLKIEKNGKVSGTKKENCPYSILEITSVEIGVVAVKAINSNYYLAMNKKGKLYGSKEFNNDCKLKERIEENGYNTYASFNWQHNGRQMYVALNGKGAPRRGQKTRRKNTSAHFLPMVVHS
Chain of Epidermal growth factor receptor (Homo sapiens) (P00533 whole entry, looked up): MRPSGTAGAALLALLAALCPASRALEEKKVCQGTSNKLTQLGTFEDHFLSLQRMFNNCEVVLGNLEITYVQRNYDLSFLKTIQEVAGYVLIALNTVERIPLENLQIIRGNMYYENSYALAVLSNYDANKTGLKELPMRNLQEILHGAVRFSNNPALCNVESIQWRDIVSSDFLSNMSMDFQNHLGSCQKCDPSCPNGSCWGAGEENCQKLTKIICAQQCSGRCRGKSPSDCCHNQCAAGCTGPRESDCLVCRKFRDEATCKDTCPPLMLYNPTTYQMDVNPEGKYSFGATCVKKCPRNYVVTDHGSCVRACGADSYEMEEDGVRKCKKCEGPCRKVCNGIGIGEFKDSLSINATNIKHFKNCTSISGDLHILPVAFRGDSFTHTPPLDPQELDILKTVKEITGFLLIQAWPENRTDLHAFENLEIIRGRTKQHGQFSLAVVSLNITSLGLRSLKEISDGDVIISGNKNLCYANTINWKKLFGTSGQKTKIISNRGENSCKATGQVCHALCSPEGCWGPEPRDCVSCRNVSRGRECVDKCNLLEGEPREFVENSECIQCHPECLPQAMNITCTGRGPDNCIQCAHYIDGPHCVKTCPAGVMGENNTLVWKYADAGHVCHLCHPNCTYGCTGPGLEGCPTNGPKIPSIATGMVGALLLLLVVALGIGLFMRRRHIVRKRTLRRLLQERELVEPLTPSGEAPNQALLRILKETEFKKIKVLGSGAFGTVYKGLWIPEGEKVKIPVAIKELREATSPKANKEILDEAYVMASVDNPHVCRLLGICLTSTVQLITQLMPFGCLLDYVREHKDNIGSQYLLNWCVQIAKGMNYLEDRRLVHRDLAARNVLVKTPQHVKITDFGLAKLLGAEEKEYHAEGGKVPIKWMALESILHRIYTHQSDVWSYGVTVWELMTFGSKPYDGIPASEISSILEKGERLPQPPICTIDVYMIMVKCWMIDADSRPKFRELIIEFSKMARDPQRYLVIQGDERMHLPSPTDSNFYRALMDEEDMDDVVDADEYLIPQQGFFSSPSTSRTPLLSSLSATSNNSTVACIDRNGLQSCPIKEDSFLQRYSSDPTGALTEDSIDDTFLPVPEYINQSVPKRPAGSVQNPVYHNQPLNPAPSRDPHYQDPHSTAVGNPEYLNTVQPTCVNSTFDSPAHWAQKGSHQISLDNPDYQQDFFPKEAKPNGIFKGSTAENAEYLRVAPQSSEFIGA
Chain of Follistatin-related protein 3 (Homo sapiens) (O95633 whole entry, looked up): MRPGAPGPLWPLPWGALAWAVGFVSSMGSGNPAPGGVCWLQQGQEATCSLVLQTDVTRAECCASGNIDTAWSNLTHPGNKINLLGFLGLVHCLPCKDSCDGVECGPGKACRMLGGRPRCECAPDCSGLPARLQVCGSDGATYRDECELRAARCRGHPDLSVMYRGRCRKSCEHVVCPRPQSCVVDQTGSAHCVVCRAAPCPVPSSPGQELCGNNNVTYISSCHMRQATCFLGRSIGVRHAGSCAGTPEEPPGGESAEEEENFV

Turning to `CCCCCN1CC=CC23O[C@@H]4/C=C\CCCOC(=O)C4[C@H]2C(=O)N(C(CO)C(C)C)[C@@H]3C1=O` (stereo not given in full), the composite z-score in [1] was 1.24; in experiment [2], -0.248; in experiment [3], -0.0212; in [5] it was 0.0758; in experiment [6], -0.949; in [7], -0.637. Also, the composite z-score is -0.188 in experiment [8], -0.148 in experiment [9] and 1.05 in experiment [10]. Moreover, the z-score in [4] is -0.455 (inactive).
`O=C1OCCC=C[C@H]2OC34C=CCN(CCN5CCOCC5)C(=O)[C@H]3N(CCCCCCO)C(=O)[C@@H]4C12` (stereo not given in full): the composite z-score in experiment [1] is 0.813; in experiment [2], -0.5; in experiment [3] it was -0.35; in experiment [5], -0.306; in [6], -0.225; in experiment [7] it was -0.71. For the same compound, the composite z-score is -0.351 in experiment [8], -0.292 in experiment [9] and 0.191 in experiment [10]. Moreover, the z-score in experiment [4] was 0.418 (inactive).
Regarding `COCCOC(=O)N1C(=O)[C@@]2(c3cc(C#CC4=CCCCC4)ccc31)[C@H](C(=O)Nc1nc3ccccc3s1)[C@H]1C(=O)O[C@H](c3ccccc3)[C@H](c3ccccc3)N1[C@@H]2c1ccccc1OCCO`, the composite z-score in experiment [1] came to 0.966; in [2] it was 0.756; in experiment [3], 0.4; in experiment [5], 1.33; in experiment [6] it was 1.29; in experiment [7] it was 0.765. The values for the composite z-score in [8], in experiment [9] and in experiment [10] were 1.41, 0.785 and 1.3, respectively. Further, in experiment [4], the z-score is -0.823 (inactive).
Regarding `CN1C(=O)C2C=CC(C(O)C3=C[C@H]4C[C@@H](C3)C4(C)C)N(Nc3ccccc3)C2C1=O` (stereo not given in full), the composite z-score worked out at 0.46 in [1]; 0.462 in experiment [2]; 0.63 in [3]; 0.944 in experiment [5]; 0.776 in experiment [6]; 0.356 in experiment [7]. The composite z-score in experiment [8] turned out to be 1.19; in experiment [9] it was 0.109; in experiment [10], 1.42. In experiment [4], the z-score was 0.757 (inactive).
On to `CC(CO)N1C(=O)[C@@H]2C3C(=O)OCCC/C=C\[C@H]3OC23C=CCN(c2ccc4ccccc4c2)C(=O)[C@@H]13` (stereo not given in full), for which the composite z-score was 0.0726 in experiment [1]; -0.146 in [2]; 0.128 in [3]; -1.01 in experiment [5]; -0.974 in experiment [6]; -1.04 in experiment [7]. In addition, the composite z-score in [8] was -0.718; in experiment [9] it was -1.17; in experiment [10] it was -0.107. For the same compound, the z-score in experiment [4] was -0.317 (inactive).
For the compound `C=CCNC(=O)[C@@H]1[C@H]2C(=O)O[C@H](c3ccccc3)[C@H](c3ccccc3)N2[C@H](c2ccc(OCCO)cc2)[C@@]12C(=O)Nc1ccc(C#Cc3ccc(OC)cc3)cc12`, the composite z-score in experiment [1] came out at 1.28; in [2] it was 0.707; in experiment [3], 0.792; in experiment [5], 0.939; in experiment [6], 1.29; in experiment [7], 0.641. The composite z-score is 1.25 in experiment [8], 1.07 in experiment [9] and 0.746 in experiment [10]. In experiment [4], the z-score was -0.476 (inactive).
Turning to `OC([C@@H]1CC(c2ccccc2)=NO1)[C@H]1CC(c2ccccc2)=NO1` (stereo not given in full), the composite z-score in [1] was -0.345; in experiment [2], -0.29; in experiment [3] it was -0.136; in experiment [5] it was 0.0725; in experiment [6], -0.453; in [7], -0.29. The composite z-score in experiment [8] was found to be 0.031; in experiment [9] it was 0.446; in experiment [10] it was 0.672. Moreover, in experiment [4], the z-score is -0.247 (inactive).
For `O=C1OCCC/C=C\[C@H]2OC34C=CCN(CCN5CCOCC5)C(=O)[C@H]3N(CCCO)C(=O)[C@@H]4C12` (stereo not given in full), the composite z-score is 1.37 in experiment [1]; -0.199 in experiment [2]; 0.0663 in [3]; 0.0487 in experiment [5]; -0.0632 in experiment [6]; -0.708 in experiment [7]. Besides, the composite z-score was -0.621 in experiment [8], -0.298 in experiment [9] and 0.576 in experiment [10]. In addition, in experiment [4], the z-score was 0.106 (inactive).
`C=CC[C@@]1(C(N)=O)N=C(c2ccc(OCCCO)cc2)O[C@@H]1c1ccccc1CN=[N+]=[N-]`: the composite z-score was 1.02 in experiment [1]; 0.917 in experiment [2]; 1.19 in experiment [3]; 0.903 in experiment [5]; 0.336 in experiment [6]; -0.44 in experiment [7]. The composite z-score in experiment [8] was 0.267; in experiment [9] it was -0.196; in [10], 1.14. Further, the z-score in experiment [4] is -1.63 (inactive).
Turning to `C=CCNC(=O)[C@H]1[C@@H]2C(=O)O[C@@H](c3ccccc3)[C@@H](c3ccccc3)N2[C@@H](c2ccc(OCCO)cc2)[C@]12C(=O)N(C(=O)OCCOC)c1ccccc12`, the composite z-score in experiment [1] turned out to be 1.57; in experiment [2], 0.192; in experiment [3], 0.299; in experiment [5], 0.942; in experiment [6], 1.31; in experiment [7] it was 0.461. Besides, the composite z-score in experiment [8] was 1.25; in experiment [9], 0.497; in [10] it was 0.247. In [4], the z-score is -1.04 (inactive).
`CN1C(=O)C2C=CC(C(O)c3cc(C(F)(F)F)cc(C(F)(F)F)c3)N(N3CCCCC3)C2C1=O` (stereo not given): the composite z-score in experiment [1] was 0.567; in experiment [2] it was 0.853; in experiment [3], 1.01; in experiment [5], 0.246; in [6] it was -0.0883; in experiment [7] it was -0.448. The composite z-score was 0.0198 in experiment [8], -0.722 in experiment [9] and 0.291 in [10]. Further, in experiment [4], the z-score was 0.139 (inactive).
Regarding `COC(=O)[C@@]1(Cc2ccc(OC)cc2)[C@H]2c3cc(C(=O)N(C)C)n(CCN4CNCC4=O)c3C[C@H]2CN1C(=O)c1ccccc1`, the composite z-score is 0.44 in experiment [1]; -0.218 in experiment [2]; 0.7 in experiment [3]; -0.33 in experiment [5]; -0.638 in [6]; 0.259 in experiment [7]. Besides, the composite z-score was -0.153 in [8], -0.812 in experiment [9] and 0.712 in experiment [10]. Moreover, the z-score in [4] is 2.02 (inactive).
For the compound `O=C(NCc1ccccc1)[C@@]1(Cc2ccccc2)N=C(c2ccc(OCCCO)cc2)O[C@H]1c1ccccc1`, the composite z-score was 0.652 in [1]; 1.15 in experiment [2]; 1.23 in experiment [3]; 0.366 in [5]; 0.3 in experiment [6]; -0.47 in experiment [7]. Further, the composite z-score in [8] is 0.448; in [9] it was -0.996; in experiment [10], 0.425. In addition, the z-score in [4] was 0.915 (inactive).
Take `CC(C)[C@@H](CO)NC(=O)[C@H]1[C@@H](c2ccccc2)N(c2ccccc2)O[C@@H]1C`: the composite z-score in experiment [1] was 0.008; in experiment [2], -0.343; in experiment [3], -0.343; in experiment [5], -0.123; in experiment [6], -0.418; in experiment [7], -0.0881. Moreover, the composite z-score was -0.218 in experiment [8], 0.227 in experiment [9] and 0.197 in experiment [10]. In addition, the z-score in experiment [4] was -0.18 (inactive).
